For assay [1], the system named is Plasmodium falciparum Sir2 (PF13_0152, Sir2A). Briefly: Plasmodium falciparum Sir2A binding compounds – biochemical, small-molecule microarray, 635 nm fluorescence, primary screen (AID 1098).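 Also: score merges spot fluorescence intensity with its signal-to-noise ratio.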 Conditions: fluorescence 635 nm, higher = more signal.
Assay [2] can be described thus: probe aDKK1 binding to arrayed compounds – biochemical, biotinylated probe, 635/667 nm fluorescence, primary screen (AID 1099).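 Also: score merges 667nm spot fluorescence with signal to noise across triplicate slides.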 The note with it: small-molecule microarray, higher = more signal.
A short description of assay [3]: probe aCHRDL2 binding to arrayed compounds – biochemical, biotinylated probe, 635/667 nm fluorescence, primary screen (AID 1100). The note with it: small-molecule microarray, higher = more signal.
Assay [4] in a line: change in splice reporter luminescence, either direction, cell-based, HEK293, spliceosome inhibition project, primary screen (AID 1101).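 Also: HEK293 cells carrying a splicing-competent luciferase reporter gene; test concentration not given here.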 Conditions: HEK293 splicing luciferase reporter, 24 h, higher = more signal, called active from +8 up or from −8 down.
For assay [5], the target named is Fibroblast growth factor 10 (Homo sapiens) (UniProt O15520). Briefly: compounds binding fibroblast growth factor 10 – biochemical, small-molecule microarray, 635 nm fluorescence, primary screen (AID 1102). Conditions: FGF10 binding, fluorescence 635 nm, higher = more signal.
Sequence of Fibroblast growth factor 10 (Homo sapiens) (O15520 whole entry, looked up): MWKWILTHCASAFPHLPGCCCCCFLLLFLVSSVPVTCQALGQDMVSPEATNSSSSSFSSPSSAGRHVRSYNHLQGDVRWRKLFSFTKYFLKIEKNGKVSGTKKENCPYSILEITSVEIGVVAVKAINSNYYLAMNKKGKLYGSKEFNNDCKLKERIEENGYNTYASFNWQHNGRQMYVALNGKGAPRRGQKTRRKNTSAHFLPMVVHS
The subject of assay [6] is glycogen synthase kinase-3 (GSK3A per assay name; protocol says GSK3B). Briefly: compounds binding glycogen synthase kinase-3 – biochemical, small-molecule microarray, 635 nm fluorescence, GSK3A, primary screen (AID 1103). Also: the record names both GSK3A and GSK3B. Conditions: fluorescence 635 nm, higher = more signal.
Assay [7] addresses Epidermal growth factor receptor (Homo sapiens) (UniProt P00533). Nature of the assay: compounds binding epidermal growth factor receptor – biochemical, small-molecule microarray, 635 nm fluorescence, primary screen (AID 1104).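 Also: score merges 667 nm emission intensity with spot signal to noise over triplicate slides.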 Conditions: EGFR binding, higher = more signal.
In assay [8] the target is Follistatin-related protein 3 (Homo sapiens) (UniProt O95633). Briefly: compounds binding follistatin-related protein 3 – biochemical, small-molecule microarray, 635 nm fluorescence, primary screen (AID 1105).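 Also: score merges emission near 667 nm and signal to noise per printed spot across three slides.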 Conditions: FSTL3 binding, higher = more signal.
Sequence of Follistatin-related protein 3 (Homo sapiens) (O95633 whole entry, looked up): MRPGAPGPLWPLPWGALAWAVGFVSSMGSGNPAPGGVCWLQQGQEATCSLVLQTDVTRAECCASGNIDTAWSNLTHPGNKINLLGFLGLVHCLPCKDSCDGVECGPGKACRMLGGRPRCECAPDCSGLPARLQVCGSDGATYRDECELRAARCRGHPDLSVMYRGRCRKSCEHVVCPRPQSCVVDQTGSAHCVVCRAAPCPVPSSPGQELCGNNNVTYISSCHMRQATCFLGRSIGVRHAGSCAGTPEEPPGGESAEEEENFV
Assay [9] deals with Dickkopf-related protein 1 (Homo sapiens) (UniProt O94907). Briefly: small molecules binding DKK1 protein – biochemical, small-molecule microarray, 635 nm fluorescence scan, primary screen (AID 1106).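 Also: score merges emission near 667 nm with signal to noise over three replicate slides.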 Conditions: higher = more signal.
Sequence of Dickkopf-related protein 1 (Homo sapiens) (O94907 whole entry, looked up): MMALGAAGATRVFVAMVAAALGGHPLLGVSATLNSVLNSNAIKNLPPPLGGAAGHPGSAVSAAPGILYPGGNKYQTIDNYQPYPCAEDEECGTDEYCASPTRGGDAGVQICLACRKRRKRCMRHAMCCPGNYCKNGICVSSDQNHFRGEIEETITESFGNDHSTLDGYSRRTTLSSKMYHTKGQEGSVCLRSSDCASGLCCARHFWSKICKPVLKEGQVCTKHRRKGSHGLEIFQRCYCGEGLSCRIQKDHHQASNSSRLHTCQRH
Assay [10] concerns Inhibin beta A chain (activin A). Nature of the assay: small molecules binding activin A – biochemical, small-molecule microarray, 635 nm fluorescence scan, primary screen (AID 1107).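 Also: mouse activin A protein probed at 4.33 µg/mL on printed slides; score merges bound-protein fluorescence near 667 nm with spot signal-to-noise.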 The note with it: INHBA, higher = more signal.
Assay [11] has as its system Human papillomavirus type 1a protein E7 (residues 44-93). Briefly: small molecules binding HPV E7 44-93 – biochemical, small-molecule microarray, residues 44-93, 635 nm fluorescence, primary screen (AID 1108).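 Also: E7 fragment applied at 1 µg/mL in TBST for 1 h at 4 C; score combines spot fluorescence with its signal to noise ratio.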 The note with it: fluorescence 635 nm, higher = more signal.
The nature of assay [12]: hepatitis C replication reporter changes, two-sided – Huh7 cells, luciferase reporter, HCV replication inhibitor project, primary screen (AID 1109).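 Also: huh7 hepatoma cells harbouring a luciferase neomycin HCV replicon reporter; luciferase luminescence as measure of HCV replicon replication; test concentration not given here.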 Conditions: Huh7 HCV replicon luciferase reporter, 48 h; higher = more signal. In general terms: Reporter assays use an easily measured gene product as a stand-in for the process of interest.
The target of assay [13] is Left-right determination factor 2 (Homo sapiens) (UniProt O00292). Briefly: small molecules binding LEFTY2 protein – biochemical, small-molecule microarray, 635 nm fluorescence scan, primary screen (AID 1110). The note with it: higher = more signal.
Sequence of Left-right determination factor 2 (Homo sapiens) (O00292 whole entry, looked up): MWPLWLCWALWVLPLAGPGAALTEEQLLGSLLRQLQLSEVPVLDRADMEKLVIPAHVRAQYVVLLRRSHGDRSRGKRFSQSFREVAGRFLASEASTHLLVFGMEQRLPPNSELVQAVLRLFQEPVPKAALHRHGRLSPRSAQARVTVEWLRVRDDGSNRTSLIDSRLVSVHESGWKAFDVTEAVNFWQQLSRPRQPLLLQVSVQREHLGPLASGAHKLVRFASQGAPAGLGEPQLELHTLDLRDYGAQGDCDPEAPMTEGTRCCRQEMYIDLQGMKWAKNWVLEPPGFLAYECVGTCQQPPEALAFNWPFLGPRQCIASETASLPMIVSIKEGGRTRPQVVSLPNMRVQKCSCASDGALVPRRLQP
The target of assay [14] is Calmodulin-1 (Homo sapiens) (UniProt P0DP23). Nature of the assay: small molecules binding calmodulin-1 with EGTA – biochemical, small-molecule microarray, Cy5-labelled CALM1, profiling panel (AID 1111).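 Also: labelled calmodulin applied in Tris saline Tween buffer holding calcium plus EGTA and DTT.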 Conditions: Cy5-CALM1 binding fluorescence, higher = more signal.
The target is the same in assay [15]. Briefly: small molecules binding Ca-loaded calmodulin-1 – biochemical, small-molecule microarray, Cy5-labelled CALM1, plus calcium, artefact control for SMM control-protein annotation, profiling panel (AID 1112).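 Also: score merges spot fluorescence with signal to noise from triplicate slides.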 Conditions: Cy5-CALM1 binding fluorescence, higher = more signal.
The nature of assay [16]: probe aWnt5a binding to arrayed compounds – biochemical, biotinylated probe, 635/667 nm fluorescence, primary screen (AID 1113).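 Also: score merges 667 nm fluorescence intensity with signal-to-noise per printed feature.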 Conditions: small-molecule microarray, higher = more signal.
Assay [17] can be described thus: probe aShh binding to arrayed compounds – biochemical, biotinylated probe, 635/667 nm fluorescence, primary screen (AID 1114).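 Also: probe is biotin-labelled aShh protein from a stem cell growth factor screen; measures binding of labelled protein to compounds printed on the slide; score merges feature fluorescence at 667 nm with signal-to-noise.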 The note with it: small-molecule microarray, higher = more signal.
Assay [18] can be described thus: probe aNog binding to arrayed compounds – biochemical, biotinylated probe, 635/667 nm fluorescence, primary screen (AID 1115).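 Also: probe is biotinylated aNog protein used at 0.15 µg/mL for 1 h at 4 C; z-score combines 667 nm fluorescence of each spot with its signal to noise.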 The note with it: small-molecule microarray, higher = more signal.
Assay [19] addresses Torsin-1A-interacting protein 1 (Homo sapiens) (UniProt Q5JTV8). Briefly: compound microarray binding of lysate hLAP1 – cell lysate, small-molecule microarray, COS7 lysate, 635/667 nm fluorescence, primary screen (AID 1116). Conditions: 635 nm fluorescence, higher = more signal.
Assay [20] has as its target Alpha-bungarotoxin (Bungarus multicinctus) (UniProt P60615). Nature of the assay: compounds binding labelled alpha-BTX control protein – biochemical, small-molecule microarray, Alexa647 label, 635/667 nm fluorescence, artefact control for SMM control protein annotation, profiling panel (AID 1117). The note with it: alpha-BTX-A647 binding fluorescence, higher = more signal.

Active and inactive are the calls of the source.

Sequence of Alpha-bungarotoxin (Bungarus multicinctus) (P60615 whole entry, looked up): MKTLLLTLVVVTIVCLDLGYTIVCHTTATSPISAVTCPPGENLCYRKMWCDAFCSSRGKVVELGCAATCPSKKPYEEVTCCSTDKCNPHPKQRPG
Sequence of Torsin-1A-interacting protein 1 (Homo sapiens) (Q5JTV8 whole entry, looked up): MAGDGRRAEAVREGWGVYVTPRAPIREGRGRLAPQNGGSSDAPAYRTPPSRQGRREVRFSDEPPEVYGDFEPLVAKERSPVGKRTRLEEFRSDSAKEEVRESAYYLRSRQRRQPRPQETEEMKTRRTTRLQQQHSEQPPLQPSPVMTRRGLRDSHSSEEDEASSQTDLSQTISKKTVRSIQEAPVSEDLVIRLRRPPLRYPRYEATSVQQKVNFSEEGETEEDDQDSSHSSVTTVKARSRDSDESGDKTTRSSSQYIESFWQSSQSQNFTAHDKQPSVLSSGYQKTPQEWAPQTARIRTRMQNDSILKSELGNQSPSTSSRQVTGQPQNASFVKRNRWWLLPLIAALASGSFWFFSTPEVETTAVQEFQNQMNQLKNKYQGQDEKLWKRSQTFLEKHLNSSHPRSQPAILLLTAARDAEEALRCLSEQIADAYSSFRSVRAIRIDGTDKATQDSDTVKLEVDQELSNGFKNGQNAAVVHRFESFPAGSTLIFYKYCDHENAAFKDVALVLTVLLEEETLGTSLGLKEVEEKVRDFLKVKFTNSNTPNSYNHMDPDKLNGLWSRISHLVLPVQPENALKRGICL
Sequence of Epidermal growth factor receptor (Homo sapiens) (P00533 whole entry, looked up): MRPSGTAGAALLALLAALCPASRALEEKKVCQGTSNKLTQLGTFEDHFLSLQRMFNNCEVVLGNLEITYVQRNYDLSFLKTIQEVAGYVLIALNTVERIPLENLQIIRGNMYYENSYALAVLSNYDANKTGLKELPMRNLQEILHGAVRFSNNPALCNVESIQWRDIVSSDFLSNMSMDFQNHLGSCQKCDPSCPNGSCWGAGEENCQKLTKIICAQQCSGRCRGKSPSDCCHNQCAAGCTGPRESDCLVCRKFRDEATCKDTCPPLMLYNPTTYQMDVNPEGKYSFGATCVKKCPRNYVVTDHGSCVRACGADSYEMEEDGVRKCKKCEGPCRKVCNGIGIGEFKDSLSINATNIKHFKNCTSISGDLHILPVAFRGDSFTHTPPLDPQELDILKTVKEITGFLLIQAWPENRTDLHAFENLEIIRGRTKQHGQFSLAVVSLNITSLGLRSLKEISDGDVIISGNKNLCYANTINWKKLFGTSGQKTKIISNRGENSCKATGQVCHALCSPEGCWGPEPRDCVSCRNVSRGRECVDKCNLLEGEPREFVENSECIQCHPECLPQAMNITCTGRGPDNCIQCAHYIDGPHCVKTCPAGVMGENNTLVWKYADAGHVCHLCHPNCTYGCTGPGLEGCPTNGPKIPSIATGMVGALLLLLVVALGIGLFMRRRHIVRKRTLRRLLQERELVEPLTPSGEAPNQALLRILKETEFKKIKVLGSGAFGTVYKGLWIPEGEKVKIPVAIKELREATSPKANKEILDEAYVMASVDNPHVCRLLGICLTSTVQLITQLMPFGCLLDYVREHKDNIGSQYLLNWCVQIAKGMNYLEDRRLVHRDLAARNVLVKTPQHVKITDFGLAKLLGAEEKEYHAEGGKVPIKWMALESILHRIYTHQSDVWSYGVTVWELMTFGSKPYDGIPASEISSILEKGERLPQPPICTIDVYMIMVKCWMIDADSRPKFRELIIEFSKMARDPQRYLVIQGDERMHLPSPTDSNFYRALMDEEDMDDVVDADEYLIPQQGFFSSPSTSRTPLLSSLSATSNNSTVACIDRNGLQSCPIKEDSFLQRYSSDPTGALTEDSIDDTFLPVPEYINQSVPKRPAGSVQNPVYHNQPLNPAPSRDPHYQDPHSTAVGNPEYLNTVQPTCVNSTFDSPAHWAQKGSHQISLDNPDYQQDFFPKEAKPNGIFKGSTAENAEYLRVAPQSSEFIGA

As for `COc1ccc(CCNC(=O)[C@@]2(Sc3ccc(C)cc3)CC(=O)N(C(C)C)[C@@H]2c2ccc(CO)cc2I)cc1`, the composite z-score in [1] is 0.699; in assay [2] it was 0.187; in [3], 0.778; in assay [5], -0.316; in [6], -1.02; in [7], -0.719. Moreover, the composite z-score was -0.645 in [8]; -0.267 in [9]; 1.08 in assay [10]; 0.536 in [11]; -1.09 in assay [13]; -0.434 in assay [14]. For the same compound, the composite z-score in assay [15] is 0.428; in assay [16], -0.225; in [17], -0.0553; in [18] it was 0.905; in assay [19], 0.341; in assay [20], -0.333. In addition, the z-score in assay [4] is -0.658 (inactive); in [12] it was -2.41.
`COc1cc2c(cc1OC)CN(C(=O)[C@@H]1[C@H]3C(=O)O[C@H](c4ccccc4)[C@H](c4ccccc4)N3[C@H](c3ccc(O)cc3)[C@@]13C(=O)Nc1ccccc13)CC2`: the composite z-score in assay [1] is 1.66; in assay [2], -0.22; in assay [3], 0.104; in assay [5] it was 0.397; in assay [6], 1; in assay [7] it was -0.0444. The composite z-score was 0.346 in assay [8]; 0.27 in assay [9]; -0.131 in [10]; 1.39 in [11]; 0.0147 in assay [13]; 0.457 in [14]. The composite z-score in assay [15] was 0.603; in [16] it was -0.154; in assay [17] it was -0.167; in assay [18] it was -0.321; in [19], 0.688; in assay [20], 1.74. For the same compound, the z-score in assay [4] is -0.764 (inactive); in assay [12], -1.74.
As for `C[C@H]1NC(=O)[C@@]23C(=O)N[C@@H](Cc4ccccc4)C2[C@H](C)[C@@]2(C)O[C@H]2C3/C=C/C/C=C\CNC(=O)[C@@H]2CCCN2C1=O` (stereo not given in full), the composite z-score in [1] is 0.466; in [2], -0.192; in [3] it was -0.575; in assay [5], 0.861; in assay [6], 0.365; in [7], 0.283. The composite z-score in assay [8] stood at 0.891; in assay [9] it was 0.296; in assay [10] it was 0.947; in [11] it was 0.209; in [13], 0.297; in assay [14], 0.339. The composite z-score in [15] is -0.52; in assay [16], -0.0593; in assay [17] it was -0.0035; in assay [18], -0.0841; in assay [19], 0.159; in [20], 0.368. Also, the values for the z-score in assay [4] and in assay [12] were 0.856 (inactive) and 0.534, respectively.
In the case of `COc1ccc(C#Cc2ccc3c(c2)[C@]2(C(=O)N3)[C@H](C(=O)NC[C@H](O)c3ccccc3)[C@H]3C(=O)O[C@H](c4ccccc4)[C@H](c4ccccc4)N3[C@@H]2c2ccc(O)cc2)cc1`, the composite z-score is 1.16 in assay [1]; -0.0262 in assay [2]; 0.295 in assay [3]; 1.02 in assay [5]; 1.16 in [6]; 0.417 in assay [7]. Also, the composite z-score in assay [8] was determined as 0.768; in assay [9] it was 0.484; in assay [10], 0.0998; in assay [11], 1.43; in assay [13] it was 0.559; in assay [14], 1.04. Also, the composite z-score in assay [15] was -0.064; in [16] it was 0.0952; in [17], 0.0723; in assay [18], 0.277; in [19], 1.06; in [20], 1.72. In addition, the z-score is -0.993 (inactive) in assay [4] and -1.38 in assay [12].
As for `CO[C@H]1O[C@H](CO)[C@@H](OC(=O)Nc2cccc(F)c2)[C@H](OC(=O)Nc2ccccc2)[C@@H]1OC(=O)Nc1ccccc1`, the composite z-score in assay [1] stood at 0.931; in assay [2] it was 0.433; in assay [3], 0.824; in assay [5], 1.35; in assay [6], 1.28; in [7], 0.397. Moreover, the composite z-score was 1.2 in assay [8]; -0.259 in assay [9]; 0.489 in assay [10]; 1.26 in assay [11]; 0.071 in assay [13]; 0.471 in assay [14]. The composite z-score is -0.365 in assay [15]; 0.0257 in [16]; 0.365 in assay [17]; 0.883 in assay [18]; 0.642 in [19]; 0.0941 in assay [20]. Moreover, the z-score in assay [4] is -1.24 (inactive); in assay [12] it was -3.23.
Consider `CC1CC/C=C\[C@H]2OC34C=CCN(C(C)(C)C)C(=O)[C@H]3N(C(C)CO)C(=O)[C@@H]4C2C(=O)O1` (stereo not given in full), for which the composite z-score was -1.24 in [1]; -0.366 in assay [2]; -0.266 in assay [3]; -0.443 in assay [5]; -0.948 in assay [6]; -0.698 in assay [7]. Also, the composite z-score in assay [8] was -0.268; in assay [9] it was -0.007; in assay [10], 1.28; in assay [11], -0.864; in assay [13], -0.442; in assay [14], -1.19. For the same compound, the composite z-score is -1.23 in [15]; -0.124 in [16]; -0.0011 in [17]; -0.219 in assay [18]; -0.23 in assay [19]; -0.942 in assay [20]. Further, the z-score in assay [4] is 1.11 (inactive); in assay [12], -1.4.
With `C=C(/C(=C/C[C@H](OC(C)=O)c1ccccc1OCCO)c1cnc2ccccc2c1)C(C)C`, the composite z-score in assay [1] is 1.55; in assay [2], 0.955; in assay [3], -0.269; in assay [5] it was 0.53; in assay [6], 0.311; in assay [7], -0.306. The composite z-score in assay [8] is 1.04; in [9], 0.304; in [10] it was 1.87; in assay [11] it was 0.101; in assay [13] it was -0.0274; in assay [14], 0.361. Besides, the composite z-score is -0.378 in assay [15]; -0.034 in assay [16]; 0.184 in assay [17]; -0.036 in assay [18]; 0.327 in [19]; 1.19 in [20]. In addition, the z-score in assay [4] is 0.0118 (inactive); in assay [12] it was -2.42.
On to `COc1ccc(C#Cc2ccc3c(c2)[C@]2(C(=O)N3)[C@H](C(=O)Nc3nc4ccccc4s3)[C@H]3C(=O)O[C@H](c4ccccc4)[C@H](c4ccccc4)N3[C@@H]2c2ccc(O)cc2)cc1`, for which the composite z-score in [1] was found to be 1.15; in assay [2], 1.06; in assay [3], 0.144; in assay [5] it was 1.43; in assay [6], 1.25; in assay [7], 0.516. The composite z-score in assay [8] turned out to be 1.48; in assay [9], 0.63; in [10], 1.09; in assay [11] it was 1.42; in assay [13], 0.653; in assay [14] it was 1.7. Also, the composite z-score is 0.782 in [15]; 0.383 in assay [16]; 1.3 in [17]; 2.23 in assay [18]; 0.934 in assay [19]; 1.66 in assay [20]. For the same compound, the values for the z-score in assay [4] and in assay [12] were -0.444 (inactive) and -1.04, respectively.

Values taken from PubChem BioAssay.
